FBPA coupling cs – qHTS Assay for Inhibitors of Fructose-1,6-bisphosphate Aldolase from Giardia Lamblia: Coupling assay counterscreen; 290,000 tested, 0.67% active; activity change, negative = inhibition, % at 58.2 µM, hits read low; coupling enzyme system counterscreen, AmpLite Red fluorescence; AID 2472, 2010; in the data active = activity change below about -30%
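Coupling enzymes only (glyceraldehyde-3-phosphate) + compound, at 57.5 uM final, 10 min RT; add substrate/coupling/AmpLite Red mix, 20 min RT; fluorescence ex 525/em 598 nm. Actives flag coupling-system interference.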
ELG1 DNA repair – qHTS screen for small molecules that inhibit ELG1-dependent DNA repair in human embryonic kidney (HEK293T) cells expressing luciferase-tagged ELG1; HEK293T ELG1-luciferase reporter, luminescence, 16 h; DNA damage induced by 5-fluorouridine; Potency, µM (top dose mostly 46.1 µM), actives largely listed as inhibitors; 330,000 tested, 2.3% active; AID 504467, 2011; note: nearly all actives have a fitted effect of over 55% in size
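Overnight (16 hr) co-exposure of 2,000 cells/well to 5-fluorouridine and compound at 37 °C preceded detection. Luciferase was quantified via ONE-Glo luminescence; loss of signal denotes inhibition.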
Giardia killer – Small Molecules that selectively kill Giardia lamblia: qHTS. Giardia lamblia trophozoite viability. activity change, % at 7.66 µM, hits read low. 340,000 tested, 0.15% active. AID 540267, 2011; in the data active = activity change below about -80%; inconclusive = between about -30% and that limit;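 note: parasites exposed to compound for two days anaerobically before the ATP read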
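Media and compound were dispensed first, then trophozoites at 100 cells/well; plates sat 48 hrs at 37 deg C without oxygen before ATP luminescence reagent was added and read after 15-30 min at room temperature.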
Sfp PPTase inh – qHTS Assay for Inhibitors of Bacillus subtilis Sfp phosphopantetheinyl transferase (PPTase) | 4'-phosphopantetheinyl transferase ffp (Bacillus subtilis), Q9F4F7 | Potency, µM, most hits filed as inhibitors | 310,000 tested, 3.5% active | Biochemical Sfp PPTase activity, qHTS;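 note: the enzyme is Sfp with the accession as filed and its product quenches rhodamine fluorescence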
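Step 1, compound plus 15 nM Sfp-PPTase, 15 min, room temperature. Step 2, add rhodamine-CoA (5 uM) and BHQ-2-YbbR (12.5 uM). Step 3, read 525/598 nm fluorescence at 0 and 30 min.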
Numbers stand for hits; 0 = inactive; ? = inconclusive; - = no result given. Most compounds without a hit are left out; they make up all but 5.5% or so of the library. Unless noted, calls come from the whole dose curve; as a rule, active = well fitted curve in the direction sought with a large enough effect; inconclusive = small, poorly fitted or top-dose-only effect, or another doubt; inactive = no such curve, though single readings can be large; an effect the other way counts as inactive or inconclusive.

SMILES	FBPA coupling cs	ELG1 DNA repair	Giardia killer	Sfp PPTase inh
Cc1ccc(-c2cc(C(F)F)n3ncc(C(=O)N4CCc5ccccc54)c3n2)cc1	0	20.6µM	0	?
Cc1cccc(-c2cc3nc(-c4ccccc4)cc(=O)n3[nH]2)c1	0	?	0	0
O=C(O)[C@@H]1CSC2(CCSC2)N1 (stereo not given in full)	0	0	-	44.7µM
COc1ccccc1-c1cc(C(=O)N/N=C\c2cnn(C)c2C)c2ccccc2n1	0	?	0	0
O=C(O)Cn1cc(C(=S)N2CCOCC2)c2ccccc21	0	0	0	50µM
O=C(CSc1nccc(=O)[nH]1)c1c[nH]c2ccccc12	0	?	0	0
CN(C(=O)c1ccc(OCC=C(c2ccccc2)c2ccccc2)cc1)c1ccccc1I	0	-	0	0
CCOCCCn1c(=S)[nH]c2cc(C(=O)NCCOC)ccc2c1=O	0	0	0	79.4µM
CC1(C)SCC(C(=O)O)NC1=O (stereo not given)	0	0	0	0
CC(C)C(NS(=O)(=O)c1ccccc1)C(=O)NC1CCCC1 (stereo not given)	-	0	0	0
Cc1ccccc1NS(=O)(=O)c1ccc2[nH]cc(C(=O)N(C)Cc3ccco3)c(=O)c2c1	0	0	0	0
CCn1cc(C(=O)O)c(=O)c2cnc(N3CCN(C(=S)Nc4ccccc4Cl)CC3)nc21	0	11.6µM	0	0
CCC1=NN2C(=N)/C(=C\c3ccc(SCc4ccco4)o3)C(=O)N=C2S1	0	0	0	44.7µM
COc1ccc(OC)c(CNc2nc3ccccc3n2CCN2CCCCC2)c1	0	?	0	79.4µM
Cc1[nH]nc2cn[nH]c12	0	13µM	0	0
COc1cc2c(cc1OC)C1=NC(=O)CN1C(SCc1ccccc1C)=N2	0	10.3µM	0	0
O=C(NC1CCCC(C(F)(F)F)C1)c1ccc([N+](=O)[O-])o1 (stereo not given)	-	0	-91	-
Cc1cccc(C(=O)c2c(N)sc3c2CCC(C)C3)c1 (stereo not given)	0	?	0	?
CCC(C)(C)C1CCC(NC(=O)c2ccc(S(=O)(=O)N3CCOCC3)cc2)CC1 (stereo not given)	-	?	0	-
COc1cc(/C=N/NC(=O)CSc2cc(C)c(Br)cc2C)ccc1O	0	16µM	0	?
CC(=O)NCc1ccc(-c2csc(NC(=O)CCc3nc4ccccc4c(=O)[nH]3)n2)s1	-	21µM	0	-
O=C(N/N=C\c1ccc([N+](=O)[O-])o1)c1cncc(Br)c1	0	16µM	?	0
Cc1cc(C)n(-c2nc(NCCC(C)C)c3c4c(sc3n2)COC(C)(C)C4)n1	0	18µM	0	0
CC1C(=O)N2CCCc3cc(NC(=O)CC(C)(C)C)cc1c32 (stereo not given)	0	0	0	0
COc1ccc2c(c1)c1ncn(Cc3ccco3)c(=O)c1n2C	0	16µM	0	18µM
SMILES	FBPA coupling cs	ELG1 DNA repair	Giardia killer	Sfp PPTase inh
COc1cccc(-c2nc(CS(=O)(=O)CC(=O)Nc3cc(OC)ccc3OC)c(C)o2)c1	0	0	0	0
CSc1nc(=S)cc(C)[nH]1	0	0	0	35µM
COCCN(CC(=O)Nc1ccccc1C(F)(F)F)C(=O)/C=C/c1cc(Cl)c2c(c1)OCCO2	-	-	0	-
N#Cc1cnc2nc(SCc3ccccc3)nn2c1	0	?	0	0
COc1ccccc1N1CCN(C(=O)Nc2cccc(C)c2)CC1	0	0	0	0
COc1cc(NC(=S)Nc2ccc(Br)cc2Cl)c(OC)cc1Cl	0	?	0	50µM
CCOC(=O)N1CCN(S(=O)(=O)c2cccs2)CC1	0	0	0	0
CC(=O)N(O)C/C=C/c1cccc(Oc2ccccc2)c1	0	-	-	0
COc1ccc(-c2csc(NC(=O)COc3ccc(N(C)S(=O)(=O)c4ccc(C)cc4)cc3)n2)cc1	0	7.3µM	0	0
Nc1sc2c(c1C(=O)c1ccc(Cl)cc1)CCCC2	0	-	-	0
CCOC(=O)c1c(C)[nH]c(N=Nc2ccc(OC)cc2)c1C	0	?	0	50µM

Screening data from PubChem BioAssay.
